From PubChem
Shown are actives, neighbours in structure and some others; about 27% of the full set was active somewhere.
PTK2B oligo ant: antagonists of human Pyk2 oligomerization | Q293 cells, Pyk2 FERM NanoBiT luminescence; active compounds read low | z-score (the deposit names both 25 µM and 10 µM) | Q14289 | 99,000 tested, 0.83% active;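 active = Z-score of -3 or lower, scaled per plate to the spread of control and sample wells; inactive = z-score above -3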;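 note: negative z-score means lost luminescence so less FERM oligomerization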
CYP2C19 inhib: blocks human cytochrome P450 2C19. P33261. CYP2C19 Supersomes, luciferin-H EGE luminescence, 30 min. inhibition, % at 5 µM. 96,000 tested, 21% active;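 active = CYP2C19 inhibition above a set limit at 5 µM in the primary screen, cut at about 50% in these data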;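 note: plate controls were negative control wells for no effect and 2.5 mM tranylcypromine positive control for full effect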
Cav32 inh: blocks human Cav3.2 T-type calcium channel | AID 449739 | B-score at 10 µM | Cav3.2-expressing cells, Fluo-4 calcium fluorescence FDSS; active compounds read low | 100,000 tested, 4% active;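 active = single-dose well whose peak fluorescence ratio is a statistical outlier from its plate by either plate-standardised score or position-corrected B-score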
CYP2C9 inh: blocks human cytochrome P450 2C9; P11712; CYP2C9 Supersomes, luciferin-H conversion, luminescence; inhibition, % at 5 µM; 96,000 tested, 20% active; AID 777;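 active = blocking of liver enzyme CYP2C9 beyond about 50% at 5 µM, limit read from the data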
Target sequence (P11712 whole entry, looked up): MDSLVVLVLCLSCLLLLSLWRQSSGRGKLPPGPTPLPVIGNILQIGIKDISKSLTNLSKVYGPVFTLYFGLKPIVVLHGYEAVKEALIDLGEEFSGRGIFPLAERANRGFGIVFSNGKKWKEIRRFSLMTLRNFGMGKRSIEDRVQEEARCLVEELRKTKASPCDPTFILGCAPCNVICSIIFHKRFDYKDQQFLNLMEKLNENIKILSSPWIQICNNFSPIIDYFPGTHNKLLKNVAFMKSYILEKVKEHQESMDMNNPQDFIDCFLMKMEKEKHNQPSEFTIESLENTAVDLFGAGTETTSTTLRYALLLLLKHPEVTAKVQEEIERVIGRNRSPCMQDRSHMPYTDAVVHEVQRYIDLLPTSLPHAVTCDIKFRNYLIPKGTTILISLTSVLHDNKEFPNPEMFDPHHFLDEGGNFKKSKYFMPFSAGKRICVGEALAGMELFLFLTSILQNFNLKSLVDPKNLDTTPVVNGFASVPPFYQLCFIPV
CYP2C9 act: increases human cytochrome P450 2C9 activity; P11712; recombinant CYP2C9, luciferin-H conversion, luminescence; active compounds read high; factor 1 = untreated enzyme, 0 = blocked; activation factor at 5 µM; 96,000 tested, 1.4% active; AID 1024;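 active = activation factor of 2 or more for CYP2C9 at a 5 µM dose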;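 note: 0 = sulfaphenazole-blocked wells and 1 = vehicle-only wells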
CYP2C19 act: increases human CYP2C19 enzyme activity. 96,000 tested, under 10 active. activation factor at 5 µM. recombinant CYP2C19, luciferin-H EGE luminescence; active compounds read high; 0 = fully inhibited enzyme, 1 = untreated enzyme. P33261;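 active = activation factor of at least 2 at 5 µM in the primary screen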;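 note: 0 = wells with 2.5 mM tranylcypromine and 1 = vehicle-only wells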
* = called active by the depositor; . = no result given.

SMILES	PTK2B oligo ant	CYP2C19 inhib	Cav32 inh	CYP2C9 inh	CYP2C9 act	CYP2C19 act
Cc1ccc(Oc2ccc(-c3nc(N)nc(N)n3)cc2)cc1C	-1.2	7	1.5	3	1	0.9
CCNC(=O)COC(=O)C1C(C(=O)OCC)=C(C)NC(C)=C1C(=O)OCC	0.38	86*	-0.61	75*	0.3	0.1
COc1cccc(-c2cnc(NCc3cc(Cl)ccc3O)n2C)c1	0.52	99*	-4.3*	98*	0	0
CCOc1ccc(-c2nnn(CC(=O)NCCc3c[nH]c4ccccc34)n2)cc1	0.09	5	-1.2	1	1	0.9
Cc1ccn2c(Nc3ccc4c(c3)OCO4)c(-c3ccccn3)nc2c1	0.26	.	.	.	.	.
Cc1nc2nc(C)c(CCC(=O)NCc3ccc4c(c3)OCO4)c(C)n2n1	-0.77	-11	0.33	6	0.9	1.1
CCN(C(=O)c1coc(=O)c2ccccc12)c1cc(OC)ccc1OC	-0.63	38	1.8	64*	0.4	0.6
CC(C)C(=O)Nc1ccc(C(=O)NNC(=O)CCCOc2ccc(Cl)cc2Cl)cc1	3.2	7	-0.094	40	0.6	0.9
CC(=O)c1ccc(OCCCC(=O)N2CCN(S(=O)(=O)c3cccs3)CC2)cc1	0.46	15	0.86	42	0.6	0.9
CCCCSc1nc2c(cc1C#N)CCC2	1.7	58*	-1.4	49	0.5	0.4
CC(NC(=O)CN1C(=O)COc2ccccc21)c1ccccc1 (stereo not drawn)	-0.87	89*	0.022	-116	2.2*	0.1
CCC1(C)Cc2c(sc3nnn(CC(=O)Nc4ccccc4)c(=O)c23)CO1 (stereo not drawn)	-1.4	89*	-0.36	68*	0.3	0.1
O=C(O)C1CC1C(=O)N1CCN(c2ccc(Cl)c(Cl)c2)CC1 (stereo not drawn)	0.55	-2	-0.45	-11	1.1	1
c1ccc(-c2ncc(CSc3nncn3-c3ccccc3)s2)cc1	0.84	59*	-0.74	-26	1.3	0.4
Nc1nnc(CC(c2ccccc2)c2ccccc2)s1	-0.28	85*	0.34	20	0.8	0.1
O=C1OC(Nc2ccc(F)cc2F)c2ccccc21 (stereo not drawn)	0	-2	1.2	-6	1.1	1
CCS(=O)(=O)c1nc2ccccc2n1Cc1ccccc1Cl	.	91*	-3.2	62*	0.4	0.1
O=C(NCc1ccccn1)c1ccc(CS(=O)(=O)Cc2ccc(Cl)cc2)o1	0.08	13	0.6	7	0.9	0.9
COc1ccc(C)cc1S(=O)(=O)N(C)CC(=O)Nc1ccc2c(c1)OCO2	1.7	58*	1	86*	0.1	0.4
COc1ccccc1N1CCN(C(c2ccccc2)c2nnnn2CCc2ccccc2)CC1 (stereo not drawn)	-1.6	.	-3.7	.	.	.
Cc1csc2nc(CNS(=O)(=O)c3ccc4c(c3)OCCO4)cn12	.	64*	-2.3	-14	1.1	0.4
COc1cc(Cn2ccnc2)c(OC)cc1Cn1ccnc1	0.89	78*	0.79	73*	0.3	0.2
Cc1nn(-c2ccccc2)c(Cl)c1/C=C/C(=O)c1ccccc1	-2.2	70*	0.45	66*	0.3	0.3
Clc1ccc(Cc2noc(-c3cccs3)n2)cc1	-0.25	11	-0.055	6	0.9	0.9
Cc1ccc(S(=O)(=O)Nc2nc3ccc(S(C)(=O)=O)cc3s2)cc1	0.37	29	0.4	98*	0	0.7
SMILES	PTK2B oligo ant	CYP2C19 inhib	Cav32 inh	CYP2C9 inh	CYP2C9 act	CYP2C19 act
COc1ccc(Cc2nc(-c3cccc(C)c3)no2)cc1	-1.1	-3	-0.66	-5	1	1
COc1ccc(/C=C2\SC(c3ccc(C)cc3)=NC2=O)cc1OC	-0.96	11	-1.3	25	0.7	0.9
CCc1ccccc1N1CCN(S(=O)(=O)c2ccc(F)c(C)c2)CC1	-3.3*	90*	-3.5	90*	0.1	0.1
CC(=O)Nc1ccc2nc(SCC(=O)Nc3ccc(N4CCOCC4)c(Cl)c3)sc2c1	-2.2	45	0.96	76*	0.2	0.6
CCOC(=O)Nc1cc(OC)c(OC)cc1Cc1nccc2cc(OC)c(OC)cc12	-0.27	85*	-0.022	62*	0.4	0.2
CN(C)S(=O)(=O)c1ccc2c(c1)c(=O)c(C(=O)NCCCN1CCCCCC1)cn2C	.	0	-0.32	13	0.9	1
Cc1c(C(=O)OCC(=O)N2CC(=O)Nc3ccccc32)oc2ccc(Br)cc12	2	-26	-1.2	-29	1.3	1.3
NS(=O)(=O)c1ccc(Nc2ncccc2[N+](=O)[O-])cc1	-0.77	-10	2.2	14	0.9	1.1
Cc1ccc(NC(=O)N(CCCN2CCOCC2)Cc2cccnc2)cc1C	.	100*	0.3	96*	0	0
O=C1CCCC2=C1C(c1ccsc1)CC(=O)N2c1ccccc1 (stereo not drawn)	1.1	38	-0.22	32	0.7	0.6
CC1=C(C(=O)Nc2ccccc2)C(c2cccs2)n2nnnc2N1 (stereo not drawn)	0.65	37	0.54	34	0.7	0.6
Cc1cccc(N2CCN(CC(=O)Nc3ccccc3[N+](=O)[O-])CC2)c1C	0.67	44	-0.058	67*	0.3	0.6
O=C(NCCN1CCOCC1)c1ccc2ccccc2c1	-0.12	45	.	2	1	0.5
CCS(=O)(=O)N1Cc2ccccc2CC1C(=O)OCC(=O)Nc1ccc(C)cc1 (stereo not drawn)	0.38	75*	-1.1	46	0.5	0.3
Cc1csc(NC(=O)c2nc(-c3ccccc3)n(-c3ccccc3)n2)n1	-1.9	43	-2.4	75*	0.2	0.6
CC(Sc1nnnn1C)C(=O)Nc1ccc(Oc2ccccc2)cc1 (stereo not drawn)	-0.91	63*	-0.16	46	0.5	0.4
O=C(O)Cn1ncc2c1-c1ccoc1CC2	.	-19	-1.2	-6	1.1	1.2
O=S(=O)(N1CCCCC1)N1CCN(c2ccccc2F)CC1	-1.7	11	-0.82	-26	1.3	0.9
CCCCn1nc2cc(C(=O)NCCc3cccs3)ccc2c1OCC	.	61*	-0.5	53*	0.5	0.4
N#Cc1c(N)n[nH]c1CCCN	0.27	-10	-0.0089	14	0.9	1.1
CCCCN1CC(C(=O)NCc2ccc(C)cc2)CC1=O (stereo not drawn)	0.31	2	0.58	-21	1.2	1
COc1ccc(NC(=O)CSc2nc3c(c(-c4cccs4)c2C#N)CN(C)CC3)cc1OC	-0.29	50	-1.4	64*	0.4	0.5
CCCn1c2ccccc2c2nnc(SCC(=O)Nc3cc(C)on3)nc21	-0.63	4	0.5	33	0.7	1
Cc1c(CCOC(=O)CC23CC4CC(CC(C4)C2)C3)sc[n+]1Cc1ccccc1	1.8	-4	0.76	-20	1.2	1
CCN(Cc1ccccc1)Cc1cccc([N+](=O)[O-])c1	0.7	47	-0.54	32	0.7	0.5
Cc1cc2n(c1)CCn1c(C)ccc1-2	.	-5	-0.99	70*	0.3	1.1
CCOc1ccccc1NC(=O)Cc1ccccc1OC	-0.78	58*	-1	-120	2.2*	0.4
